Compound activity (PubChem)
NCOA3 inh: inhibitors of human steroid receptor coactivator 3 (SRC3); HEK293 GAL4-SRC3 luciferase reporter, luminescence; inhibition, % at 3.6 µM; actives 0.17% (n = 360,000);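 active = inhibition above a per-campaign cutoff, the mean of all compounds plus 3 SD, cut at about 60% in these data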;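 note: higher means less SRC3-driven luciferase light from the GAL4 reporter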
SRC2 inh: inhibits human steroid receptor coactivator 2 | Q15596 | HEK293 GAL4-SRC2 luciferase reporter, luminescence | inhibition, % at 9 µM | actives 0.17% (n = 370,000);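 active = inhibition above the mean inhibition of all tested compounds plus 3 SD, set per campaign, cut at about 52% in these data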
Target sequence (Q15596 whole entry, looked up, the tested form may be a part): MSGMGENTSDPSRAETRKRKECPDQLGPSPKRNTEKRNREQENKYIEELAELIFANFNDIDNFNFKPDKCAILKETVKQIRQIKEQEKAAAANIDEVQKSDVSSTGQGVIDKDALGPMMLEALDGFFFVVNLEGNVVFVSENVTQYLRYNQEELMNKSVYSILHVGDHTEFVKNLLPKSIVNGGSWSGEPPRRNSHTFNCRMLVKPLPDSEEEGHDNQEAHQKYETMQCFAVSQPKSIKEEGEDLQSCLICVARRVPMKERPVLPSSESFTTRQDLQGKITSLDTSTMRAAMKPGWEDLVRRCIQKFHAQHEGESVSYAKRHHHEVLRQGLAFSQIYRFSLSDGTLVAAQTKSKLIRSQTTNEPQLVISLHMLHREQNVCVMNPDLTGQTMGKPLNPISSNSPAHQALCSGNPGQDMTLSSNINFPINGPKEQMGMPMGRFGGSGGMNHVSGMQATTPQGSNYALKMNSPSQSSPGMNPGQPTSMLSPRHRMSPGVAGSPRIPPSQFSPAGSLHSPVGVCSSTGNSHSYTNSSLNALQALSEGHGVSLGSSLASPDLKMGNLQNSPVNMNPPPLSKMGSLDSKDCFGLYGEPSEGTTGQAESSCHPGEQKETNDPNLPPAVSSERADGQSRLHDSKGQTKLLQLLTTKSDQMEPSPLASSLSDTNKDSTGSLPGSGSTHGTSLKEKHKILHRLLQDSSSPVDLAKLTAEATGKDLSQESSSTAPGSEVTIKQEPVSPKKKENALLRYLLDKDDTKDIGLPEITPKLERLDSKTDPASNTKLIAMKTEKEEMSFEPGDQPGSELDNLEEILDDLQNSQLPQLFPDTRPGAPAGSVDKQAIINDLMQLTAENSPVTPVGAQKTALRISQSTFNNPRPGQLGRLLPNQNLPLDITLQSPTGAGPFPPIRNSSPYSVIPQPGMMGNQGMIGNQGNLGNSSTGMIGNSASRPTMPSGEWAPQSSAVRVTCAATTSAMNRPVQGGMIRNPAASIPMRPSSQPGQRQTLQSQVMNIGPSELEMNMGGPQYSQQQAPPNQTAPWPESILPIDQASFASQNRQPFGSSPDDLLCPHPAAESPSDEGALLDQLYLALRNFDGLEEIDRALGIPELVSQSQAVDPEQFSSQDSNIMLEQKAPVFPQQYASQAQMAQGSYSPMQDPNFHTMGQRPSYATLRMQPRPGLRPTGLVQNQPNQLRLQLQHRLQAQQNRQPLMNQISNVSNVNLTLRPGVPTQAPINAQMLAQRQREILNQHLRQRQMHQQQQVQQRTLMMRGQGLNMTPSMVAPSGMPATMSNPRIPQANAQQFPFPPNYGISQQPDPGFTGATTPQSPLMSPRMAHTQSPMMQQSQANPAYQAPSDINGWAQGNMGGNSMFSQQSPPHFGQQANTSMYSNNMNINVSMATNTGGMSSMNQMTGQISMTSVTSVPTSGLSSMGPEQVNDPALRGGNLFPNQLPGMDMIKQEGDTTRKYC
NR5A2 inv ag: NR5A2 inverse agonism in reporter assay; HEK293T StAR-luciferase reporter, LRH-1 transfected, 24 h; inhibition, % at 3.6 µM; actives 0.13% (n = 360,000);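 active = inhibition above the mean inhibition of all tested compounds plus 3 SD, cut at about 73% in these data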
SRC1 inh: inhibitors of human steroid receptor coactivator 1 (SRC1). inhibition, % at 3.6 µM. Q15788. actives 0.12% (n = 360,000). HEK293 GAL4-SRC1 luciferase reporter, luminescence;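 active = inhibition above the campaign mean plus 3 SD, with each screening campaign given its own cutoff, cut at about 60% in these data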
COUP-TFII inh: inhibitors of human COUP-TFII (NR2F2); P24468; HEK293T NGFI-A luciferase reporter, luminescence; inhibition, % at 8.6 µM; actives 0.7% (n = 370,000); AID 686940;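 active = inhibition above a per-plate cutoff, mean inhibition of test wells between control levels plus 3 SD, cut at about 38% in these data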;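 note: cells cotransfected with COUP-TFII expression vector driving the NGFI-A reporter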
Gal4-VP16 ctr: VP16 inhibition counter-screen for COUP-TFII. shares compounds with COUP-TFII inh. inhibition, % at 8.5 µM. HEK293 Gal4-VP16 luciferase reporter, luminescence. actives 25% (n = 2,500); in the data active = inhibition above about 13%
NR2F2 inh conf: COUP-TFII (NR2F2) inhibition, confirmation assay; HEK293 NGFI-A luciferase reporter, luminescence; inhibition, % at 8.5 µM; shares compounds with COUP-TFII inh; actives 45% (n = 2,500);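 active = mean inhibition over three repeats above a set limit taken from the earlier primary screen, cut at about 38% in these data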
Hits are given with their value; . = inactive; / = no result shown. A selection: hits, their analogues and other compounds. The true share with any hit is near 0.84%.

SMILES	NCOA3 inh	SRC2 inh	NR5A2 inv ag	SRC1 inh	COUP-TFII inh	Gal4-VP16 ctr	NR2F2 inh conf
COc1ccc(C(=O)N2CCC2(C)C(=O)NC(C)C)c(OC)c1 (centres undefined)	.	.	.	.	.	/	/
CCCS(=O)(=O)c1cnc(C2COc3ccccc3O2)nc1N (centres undefined)	.	69	.	.	72	42	79
O=C(Nc1ccc(Oc2ccccc2)cc1)c1csc([C@@H]2C[C@H](O)[C@@H](CO)O2)n1	.	.	.	.	52	.	.
Cc1ccc(C23CC4CC(CC(C(=O)N5CCN(C)CC5)(C4)C2)C3)cc1	.	.	.	.	.	/	/
O=C(CN1C(=O)c2ccccc2S1(=O)=O)c1ccc(Cl)cc1Cl	62	87	.	.	91	70	90
O=C(NC1CCCCN(Cc2cccc(C(F)(F)F)c2)C1=O)c1ccc(COc2ccccc2)cc1 (centres undefined)	/	.	/	/	65.9	.	61.7
O=S(=O)(c1ccccc1)n1c(CN2CCOCC2)nc2ccccc21	/	.	/	/	.	/	/
CCN(CC)S(=O)(=O)c1ccc(Cl)c(NC(=S)NC(=O)C2CCCC2)c1	.	.	.	.	44	.	.
CC(=O)N1C[C@@H](CO)[C@@H](N(C)C(=O)/C=C/c2ccccc2)C[C@H]1c1ccccc1	/	.	/	/	.	/	/
O=C(CN1C(=O)c2ccccc2S1(=O)=O)c1ccc(F)cc1	.	.	.	.	40	.	.
COc1cccc(CN(C)C(=O)CNC(=O)c2cccs2)c1OC	.	.	.	.	.	/	/
CCN(c1ccccc1)S(=O)(=O)c1cc(C(=O)Nc2ccc(Br)cc2)ccc1F	.	.	.	.	65	.	41
Cc1ccc(-c2csc(NC(=O)COc3ccc(N(C)S(=O)(=O)c4ccc(C)cc4)cc3)n2)cc1	.	.	.	.	.	/	/
CCCC(C)C(=O)NC1CCCCN(C)C1=O (centres undefined)	/	.	/	/	.	/	/
C[C@H](c1ccccc1)N1C[C@@H](COCc2ccccc2)Oc2cccc(N3CCCC3)c2S1(=O)=O	/	.	/	/	.	/	/
O=C(Nc1cc(Sc2nc3ccccc3s2)cc([N+](=O)[O-])c1)c1ccccc1	.	.	.	.	.	/	/
C=CCn1c(SCC(=O)Nc2sccc2C(N)=O)nc2sc(CC)cc2c1=O	.	.	.	.	42	.	.
Cc1oc(-c2ccc(Cl)cc2)nc1CN1CCCC(C(=O)NCc2cccnc2)C1 (centres undefined)	.	.	.	.	52	.	46
Cc1oc(-c2ccc(Cl)cc2)nc1CN1CCCC(C(=O)NCc2ccccn2)C1 (centres undefined)	.	.	.	.	.	/	/
O=C(Nc1cc(Sc2ccccn2)cc([N+](=O)[O-])c1)c1cccc(F)c1	.	.	.	.	42	.	.
COc1ccc(N/N=C(\C#N)C(N)=O)cc1	.	.	.	.	.	/	/
O=C1CCCCC1Sc1nnc(-c2ccc3c(c2)OCO3)o1 (centres undefined)	.	57	.	.	64	22	59
NS(=O)(=O)c1ccc(NC(=O)COC(=O)COc2ccc(Cl)cc2)cc1	.	.	.	.	.	/	/
COc1cccc(C(=O)Nn2c(-c3cccs3)nc3ccccc3c2=O)c1OC	.	.	.	.	.	/	/
CCCCNC(=O)C[C@H]1C[C@@]2(C(=O)OC)C(=C[C@H](C(C)(C)C)O[C@@H]2C)N(Cc2ccco2)C1=O	/	.	/	/	.	/	/
SMILES	NCOA3 inh	SRC2 inh	NR5A2 inv ag	SRC1 inh	COUP-TFII inh	Gal4-VP16 ctr	NR2F2 inh conf
CC(Nc1ncnc2sccc12)c1ccccc1 (centres undefined)	.	.	.	.	60	.	61
COC(=O)C1=C(C)N(C)C(=NCc2ccc(C(F)(F)F)cc2)NC1c1ccc(Cl)cc1 (centres undefined)	/	.	/	/	.	/	/
COc1ccc(CC(=O)OCC(=O)NC2CCCC(C)C2C)cc1OC (centres undefined)	.	.	.	.	50.1	.	.
COC(=O)[C@]12C[C@H](CC(=O)NCC3CCCCC3)C(=O)N(Cc3ccc4c(c3)OCO4)C1=C[C@H](COCc1ccccc1)O[C@@H]2C	/	.	/	/	.	/	/
CC(Oc1ccc(Cl)cc1Cl)c1nc(-c2ccc(NC(=O)c3ccncc3)cc2)no1 (centres undefined)	.	.	.	.	80	.	.
O=C(NC1CCCCN(Cc2ccc(Cl)cc2)C1=O)c1ccc(COc2ccccc2)cc1 (centres undefined)	/	.	/	/	53.0	.	.
Cn1c(=O)c2cc(NC(=O)CCc3ccccc3)ccc2n1Cc1cccc(C(F)(F)F)c1	.	.	.	.	.	/	/
COc1ccc(NC(=O)CN2C(=O)C(c3ccccc3)=NC23CCCCCC3)cc1	.	.	.	.	.	/	/
CC(C)(C)C(=O)NCCCc1nc2ccccc2n1CCCOc1ccc(Cl)cc1	.	.	.	.	60	.	.
CC1(C)CC(N2CCCC2)=CC(=[N+]2CCCCCC2)C1	.	.	.	.	60	14	58
Cc1ccc(S(=O)(=O)n2ccc3c(OCCOCCSCC(NC(=O)OC(C)(C)C)C(=O)O)cccc32)cc1 (centres undefined)	.	.	.	.	.	/	/
CN(c1ccccc1)S(=O)(=O)c1ccc(Cl)c(C(=O)Nc2ccncc2)c1	.	.	.	.	40	.	.
C[C@@H]1ON(C)[C@H]2C[C@H]3c4[nH]c5c(-c6ccc(F)cc6)cccc5c4CCN3C(=O)[C@@H]12	/	.	/	/	.	/	/
CC[n+]1c(/C=C/c2c[nH]c3ccccc23)ccc2cc(C)ccc21	/	.	/	/	38.3	.	51.9
CCOC(=O)N1CCC(NC(=O)C2CCCN(Cc3nc(-c4ccc(CC)cc4)oc3C)C2)CC1 (centres undefined)	.	.	.	.	54	.	45
CN1[C@H](Cc2ccccc2)COc2cc(N3CCCC3)ccc2S1(=O)=O	/	.	/	/	55	.	.
CCc1ccc(S(=O)(=O)Nc2cc3c(cc2C)n(C)c(=O)n3C)cc1	.	.	.	.	41	.	.
COc1ccc(-c2cc(CCCC(=O)NCCc3cc(OC)ccc3OC)no2)cc1	.	.	.	.	.	/	/
CCCCOc1ccc(C(=O)NC2CCCCN(Cc3cccc(Cl)c3)C2=O)cc1 (centres undefined)	/	.	/	/	38.3	.	.
Cc1ccc(NC(=O)CSc2nn(-c3ccccc3)c(=S)s2)cc1S(=O)(=O)N(C)C	.	.	.	.	68	.	63
Cc1cnc(C=O)c2cccc([N+](=O)[O-])c12	.	.	.	.	.	/	/
CC1CCN(c2ncnc3ccccc23)CC1	.	.	.	.	45	.	.
CC(NC(=O)CCc1nnc(-c2ccc(-c3ccccc3)cc2)o1)c1nccs1 (centres undefined)	.	66.7	.	.	48.3	.	.
